Screens deposited in PubChem by National Center for Advancing Translational Sciences (NCATS).
In the library only some 3% were active in any assay of this set; here they are far more common.
D3 ag: qHTS of D3 Dopamine Receptor Agonist: qHTS | max activation, % | D3R DiscoveRx beta-arrestin cells, luminescence, 90 min | hit rate 0.58% among 410,000; in the data active means max activation above about 30%
Target sequence (P35462 whole entry, looked up): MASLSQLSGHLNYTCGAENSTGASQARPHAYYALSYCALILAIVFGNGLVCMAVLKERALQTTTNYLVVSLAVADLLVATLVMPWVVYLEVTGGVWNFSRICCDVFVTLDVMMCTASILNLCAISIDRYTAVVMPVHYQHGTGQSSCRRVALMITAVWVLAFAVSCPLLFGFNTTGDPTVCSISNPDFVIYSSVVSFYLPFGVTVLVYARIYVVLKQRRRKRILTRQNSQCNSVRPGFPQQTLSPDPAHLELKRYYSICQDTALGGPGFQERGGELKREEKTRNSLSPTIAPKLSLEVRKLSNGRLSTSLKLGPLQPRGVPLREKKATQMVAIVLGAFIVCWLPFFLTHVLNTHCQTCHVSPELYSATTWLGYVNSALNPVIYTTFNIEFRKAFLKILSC
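Agonist-mode cell screen: cells plated at 1500/well and incubated overnight at 37 °C, then exposed to library compounds for 90 min at 37 °C. Detection reagent was added for 30–60 min at room temperature, and luminescence was read.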
Glioma ERSR ind: qHTS for Inducers of the Endoplasmic Reticulum Stress Response (ERSR) in Human Glioma: qHTS; U87-MG GRP78 promoter luciferase reporter, 16 h; Potency, µM, most hits filed as activators; hit rate 0.02% among 420,000; AID 602332, 2012; further: series mostly up to about 76 µM; nearly all actives have a fitted effect of over 35% in size
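ERSR induction read as luciferase luminescence (Bright-Glo, 10 min at room temperature) in stably transfected human U87-MG glioma cells exposed to compounds for 16 h, using GRP78 as sensor.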
Nrf2 ARE act: qHTS of Nrf2 Activators. AREc32 ARE-luciferase reporter (MCF7-derived line), luminescence, 24 h. Potency, µM (titrated, usually from 46.1 µM), most hits filed as activators. hit rate 0.31% among 410,000. AID 624171, 2012; further: nearly all actives have a fitted effect of over 65% in size
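Cells of the AREc32 ARE-luciferase line are plated in OPTI-MEM containing 5% FBS and left overnight at 37 deg C. Compounds are pinned in, incubation continues 24 hr, and firefly luciferase signal is then measured.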
D3 antag: qHTS of D3 Dopamine Receptor Antagonist: qHTS | D(3) dopamine receptor (Homo sapiens), P35462 | D3R cells, DiscoveRx beta-arrestin luminescence, antagonist mode; hits give low values | max response, negative = inhibition, % | hit rate 2.5% among 360,000; in the data active means max response below about -50%; inconclusive means no clear call, values can overlap the other calls
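Cells expressing the human receptor were seeded at 1500 cells/well, incubated overnight at 37 degrees C in 5% CO2, then exposed to library compounds with dopamine controls for 90 minutes at 37 degrees C before luminescent detection.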
Numbers stand for hits; - = inactive; ? = inconclusive; . = no result given; ! = not active in a repeat; [ ] = another dose, or the depositor's remark. Unless noted, the call rests on the fitted dose curve; in most records, active means well fitted curve in the direction sought with a large enough effect; inconclusive means small, poorly fitted or top-dose-only effect, or another doubt; inactive means no such curve, though single readings can be large; an effect the other way counts as inactive or inconclusive.

SMILES	D3 ag	Glioma ERSR ind	Nrf2 ARE act	D3 antag
COc1ccc(Cl)cc1-c1cc(C(=O)Nc2ccc(Br)cc2)[nH]n1	-	-	-	-76.1
CCOC(=O)C1CCN(C(=O)Cn2c(-c3cccs3)cc3cc(Cl)ccc32)CC1	-	-	-	.
COc1ccc(C2CC(O)(c3ccccc3)Oc3cc(OC)c(OC)c(OC)c32)cc1 (configuration not stated)	-	-	-	-
COc1ccccc1CN1CCOc2ccc(C(C)(O)COc3ccccc3)cc2C1 (configuration not stated)	.	-	.	.
O=C(NCCCN1CCN(c2ccc(F)cc2)CC1)Nc1ccc(Cl)cc1	-	-	-	.
COc1ccc(Nc2sc(C(=O)c3ccc(Cl)cc3)c(N)c2C(=O)Nc2ccccc2OC)cc1	-	?	-	-60
O=c1[nH]c(SCc2ccccc2Cl)nc2c1CCCC2	30.5	-	-	-
O=C(Nc1cc(OC(=O)C(F)(F)F)c2nonc2c1OC(=O)C(F)(F)F)C(F)(F)F	.	-	.	.
Oc1ccc(-c2cnccn2)cc1CN1CCN(C2CCCCC2)CC1	.	-	.	.
O=[N+]([O-])c1c(NCCCO)cc(SCc2ccco2)c2nonc12	-	-	?	-63.1
O=Cc1ccc(N2CCOCC2)cc1	.	-	.	.
[2H]c1c([2H])c([2H])c2c([nH]c(=S)n2C2CCN(CCCC(=O)c3ccc(F)cc3)CC2)c1[2H]	.	-	.	.
Cc1ccc(-c2nc3c(Cl)cc(C(F)(F)F)cn3c2Cc2ccsc2)cc1	-	.	-	-59
CCC(C(=O)Nc1cc(F)ccc1F)n1nc(C)c2c(C)n(-c3ccc(C)cc3)nc2c1=O (configuration not stated)	59!	-	-	-
O=[N+]([O-])c1cccc(-c2ccc(/C=N/Nc3nc(N4CCCCC4)nc(N4CCCCC4)n3)o2)c1	51.6	-	-[9.22 µM]	-
CC(C)C[C@H](NC(=O)c1nc[nH]c1C(=O)NCc1ccccc1)C(=O)OCc1ccccc1	-	-	-	-53
COc1ccccc1S(=O)(=O)Cc1ccc(C(=O)NCCCN2CCN(c3ccc(F)cc3)CC2)o1	-	-	-	-77.1
O=[N+]([O-])c1ccc(OCCCCCN2CCOCC2)cc1	-	-	-	-
COc1ccc(CN2CCCC(C(=O)N3CCCC3)C2)c(OC)c1 (configuration not stated)	-	-	-	-
CN(CCc1ccccn1)Cc1ccc(Cl)cc1Cl	-	-	-	-70
O=C(O)CCC/C=C\C[C@@H]1[C@@H](CC[C@@H](O)CCc2ccccc2)[C@H](O)C[C@@H]1O	.	-	.	.
O=C(NCC1CCCO1)c1cc(-c2ccco2)nc2ccccc12 (configuration not stated)	-	-	11µM	-
CSc1ccccc1OCc1cc(C(=O)N2CCc3c(Cl)cccc3C2)no1	32	-	-	-
Cc1ccc(C(=O)N2CCN(Cc3ccc4c(c3)OCO4)CC2)c(Cl)c1	-	-	-	-86
Cc1cccc(C(=O)N2CCN(Cc3ccc4c(c3)OCO4)CC2)c1	-	-	-	-80
SMILES	D3 ag	Glioma ERSR ind	Nrf2 ARE act	D3 antag
C=C1C=C(C)n2ncc(C(=O)Nc3ccc(F)cc3F)c2N1	.	-	.	.
Cc1ccc(C(=O)NC(Cc2ccccc2C(F)(F)F)C(=O)O)cc1 (configuration not stated)	40.4	-	-	?
Cc1oc(-c2ccccc2Cl)nc1CSc1nc2c(c(=O)[nH]1)CCC2	56.5	-	-	-
Cc1ncc2c(c1CNC(=O)c1cncs1)CCN(C(=O)c1csc(-c3cccs3)n1)C2	.	-	.	.
O=C(NCc1nnc2n1CCN(Cc1cc3c(cc1Cl)OCO3)CC2)c1cccc(F)c1	.	-	.	.
O=C(Nc1ccc(S(=O)(=O)N2CCCC2)cc1)c1ccc(CN2CCc3ccccc3C2)cc1	-	-	-	?
O=C(N/N=C/C(Br)=C/c1ccccc1)c1ccncc1	-	-	?	-
OC(CNCc1ccc(F)cc1)(c1ccc(F)cc1)c1ccc(F)cc1	-	-	-	-51.2
O=C(CCN1CCOCC1)c1ccc2c(c1)OCCO2	-	-	?	-
Cn1c(=O)c2c(nc(CN3CCN(Cc4ccccc4)CC3)n2Cc2cccc(Cl)c2)n(C)c1=O	-	-	-	-51
